The source of these data is PubChem BioAssay (NCATS).

The nature of test [1]: qHTS of pediatric cancer cell lines to identify multiple opportunities for drug repurposing: Primary screen for BT-37 cells (AID 1347094). Note: potency is the fitted concentration of half-maximal effect. The procedure, abridged:
(§1)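 Cells plated at 500-1,000/well in growth medium, compounds added after 5 h. MIPE tested at 11 points (from 0.78 nM), NPC at 8 points (from 0.59 nM). CellTiter-Glo luminescence after 48 h; concentration-response curves from primary screen.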

Test [2] in a line: qHTS of pediatric cancer cell lines to identify multiple opportunities for drug repurposing: Primary screen for NB-EBc1 cells (AID 1347095). Note: potency is the fitted concentration of half-maximal effect. The procedure, abridged:
as §1

Test [3] can be described thus: qHTS of pediatric cancer cell lines to identify multiple opportunities for drug repurposing: Primary screen for Saos-2 cells (AID 1347097). Note: nearly all actives have a fitted effect of over 40% in size. Note: potency is the fitted concentration of half-maximal effect. The procedure, abridged:
as §1

The nature of test [4]: qHTS of pediatric cancer cell lines to identify multiple opportunities for drug repurposing: Primary screen for SK-N-SH cells (AID 1347098). Note: nearly all actives have a fitted effect of over 65% in size. Note: potency is the fitted concentration of half-maximal effect. The essentials: (§2)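 Cells (500-1,000/well) rested 5 h, then received compounds for 48 h; metabolically active cells were measured by CellTiter-Glo luminescence. Final concentrations spanned up to 46 µM (MIPE, 11-point) or 0.59 nM-46 µM (NPC, 8-point) in primary screens, 11-point in follow-ups.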

Test [5] in a line: qHTS of pediatric cancer cell lines to identify multiple opportunities for drug repurposing: Primary screen for LAN-5 cells (AID 1347100). Note: potency is the fitted concentration of half-maximal effect. The essentials:
as §2

The nature of test [6]: qHTS of pediatric cancer cell lines to identify multiple opportunities for drug repurposing: Primary screen for BT-12 cells (AID 1347101). Note: nearly all actives have a fitted effect of over 25% in size. Note: potency is the fitted concentration of half-maximal effect. The procedure, abridged:
as §2

Test [7] in a line: qHTS of pediatric cancer cell lines to identify multiple opportunities for drug repurposing: Primary screen for Rh18 cells (AID 1347102). Note: nearly all actives have a fitted effect of over 65% in size. Note: potency is the fitted concentration of half-maximal effect. The procedure, abridged: as §2
A short description of test [8]: qHTS of pediatric cancer cell lines to identify multiple opportunities for drug repurposing: Primary screen for OHS-50 cells (AID 1347103). Note: nearly all actives have a fitted effect of over 40% in size. Note: potency is the fitted concentration of half-maximal effect. The essentials: as §2
A short description of test [9]: qHTS of pediatric cancer cell lines to identify multiple opportunities for drug repurposing: Primary screen for RD cells (AID 1347104). Note: nearly all actives have a fitted effect of over 55% in size. Note: potency is the fitted concentration of half-maximal effect. The essentials:
as §1

Test [10] in a line: qHTS of pediatric cancer cell lines to identify multiple opportunities for drug repurposing: Primary screen for control Hh wild type fibroblast cells (AID 1347106).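 Note: series mostly up to about 46 µM; a drop in luminescence marks cytotoxicity and a rise apparent proliferation; nearly all actives have a fitted effect of over 55% in size.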 The procedure, abridged:
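Cells (500-1,000/well) in growth media were settled 5 h at 37 degrees C, then given compounds for 48 h. Viability was read as CellTiter-Glo luminescence. Primary runs used MIPE at 11 points (0.78 nM-46 µM) and NPC at 8 points (0.59 nM-46 µM); follow-ups used 11 points.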

The nature of test [11]: qHTS of pediatric cancer cell lines to identify multiple opportunities for drug repurposing: Primary screen for Rh30 cells (AID 1347107). Note: series mostly up to about 46 µM; nearly all actives have a fitted effect of over 75% in size. The essentials: as §2
Test [12] is described as follows: qHTS of pediatric cancer cell lines to identify multiple opportunities for drug repurposing: Primary screen for Rh41 cells (AID 1347108). Note: nearly all actives have a fitted effect of over 70% in size. Note: potency is the fitted concentration of half-maximal effect. The essentials: as §1
Test [13] is described as follows: qHTS of pediatric cancer cell lines to identify multiple opportunities for drug repurposing: Confirmatory screen for NB1643 cells (AID 1347109). Note: nearly all actives have a fitted effect of over 45% in size. Note: potency is the fitted concentration of half-maximal effect. The essentials: as §2
The nature of test [14]: qHTS of pediatric cancer cell lines to identify multiple opportunities for drug repurposing: Confirmatory screen for A673 cells (AID 1347110).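 Note: cells exposed to compound for 48 h before the viability read; nearly all actives have a fitted effect of over 65% in size.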 Note: potency is the fitted concentration of half-maximal effect. The essentials: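 Forty-eight-hour viability assay. Follow-up compounds ran at 11-point dilutions; positive control bortezomib at 2.3 uM final, neutral control DMSO.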
Test [15] is described as follows: qHTS of pediatric cancer cell lines to identify multiple opportunities for drug repurposing: Confirmatory screen for BT-12 cells (AID 1347112). Note: nearly all actives have a fitted effect of over 55% in size. Note: potency is the fitted concentration of half-maximal effect. The essentials: as §2
Test [16] in a line: qHTS of pediatric cancer cell lines to identify multiple opportunities for drug repurposing: Confirmatory screen for LAN-5 cells (AID 1347113). Note: nearly all actives have a fitted effect of over 65% in size. Note: potency is the fitted concentration of half-maximal effect. The essentials: as §2
Test [17] in a line: qHTS of pediatric cancer cell lines to identify multiple opportunities for drug repurposing: Primary screen for NB1643 cells (AID 1347099). Note: nearly all actives have a fitted effect of over 50% in size. Note: potency is the fitted concentration of half-maximal effect. The procedure, abridged:
as §1

A short description of test [18]: qHTS of pediatric cancer cell lines to identify multiple opportunities for drug repurposing: Confirmatory screen for SK-N-MC cells (AID 1347111).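 Note: potency is the fitted concentration of half-maximal effect; cells exposed to compound for 48 h before the readout; nearly all actives have a fitted effect of over 70% in size.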 The essentials: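 Seed 500-1,000 cells/well; rest 5 h at 37 degrees C. Pin-transfer compounds, 11-point titration. Incubate 48 h. Add CellTiter-Glo, 15 min RT, read luminescence.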
Test [19] is described as follows: qHTS of pediatric cancer cell lines to identify multiple opportunities for drug repurposing: Primary screen for MG 63 (6-TG R) cells (AID 1347105). Note: nearly all actives have a fitted effect of over 50% in size. Note: potency is the fitted concentration of half-maximal effect. The essentials:
as §1

Test [20] can be described thus: qHTS of pediatric cancer cell lines to identify multiple opportunities for drug repurposing: Primary screen for U-2 OS cells (AID 1347096). Note: nearly all actives have a fitted effect of over 50% in size. The essentials: as §2

Several values for one entry are separate records, joined by “and”; a condition that tells them apart may be missing. Identical values can stand only once. Records with an inconclusive call do not appear. Activity calls are given as the source filed them. Calls come from the whole dose curve; as a rule, active = well fitted curve in the direction sought with a large enough effect; inconclusive = small, poorly fitted or top-dose-only effect, or another doubt; inactive = no such curve, though single readings can be large; an effect the other way counts as inactive or inconclusive.

Regarding `COC[C@@H](NC(C)=O)C(=O)NCc1ccccc1`, the Potency entry in [1], in test [2], in test [3], in [4], in [5] and in test [6] was “inactive” throughout. In addition, the Potency result in [7], in [8], in test [9], in test [10], in [11] and in test [12] was “inactive” each time. Moreover, the Potency result in test [13], in test [14], in test [15] and in [16] was “inactive” each time.
In the case of `C[C@@H]1[C@@H](CC(C[C@H]2O[C@@H]3O[C@]4(C)CC[C@@H]5[C@H](C)CC[C@@H]([C@H]2C)[C@@]35OO4)C[S+](=O)([O-])c2ccc(COC(=O)N(C)C)cc2)O[C@@H]2O[C@]3(C)CC[C@H]4[C@H](C)CC[C@@H]1[C@@]24OO3` (some centres undefined), the Potency in [1] is 485 nM (active); in test [2] it was 0.418 µM (active); in test [3] it was 118 nM (active); in test [17], 1.05 µM (active); in [5], 662 nM (active); in test [6], 344 nM (active). Also, the Potency in test [7] was 1.66 µM (active); in [8], 306 nM (active); in [13], 0.414 µM (active); in test [18], 0.293 µM (active); in [15], 0.657 µM (active); in test [16], 1.04 µM (active). Further, the Potency entry in [10] and in test [11] was “inactive” each time.
In the case of `Fc1ccc(C(OCCN2CCN(CCCc3ccccc3)CC2)c2ccc(F)cc2)cc1`, the Potency in [1] was 21.7 µM (active) and 24.6 µM (active); in test [2] it was 23.7 µM (active); in [3], 14.8 µM (active) and 15 µM (active); in [4], 9.7 µM (active); in [17], 13.2 µM (active); in test [5], 16.6 µM (active) and 8.41 µM (active). Further, the Potency is 21.7 µM (active) and 24.6 µM (active) in test [6]; 10.9 µM (active) and 15.5 µM (active) in [8]; 26.4 µM (active) and 23.7 µM (active) in test [9]; 21.1 µM (active) in test [19]; 20.9 µM (active) in test [12]. For the same compound, the Potency result in [10] was “inactive”.
Turning to `CCC(C(N)=O)N1CCCC1=O` (centres undefined), the Potency entry in test [1], in test [2], in test [3], in test [4], in test [17] and in test [5] was “inactive” in each case. The Potency entry in test [6], in test [7], in test [8], in [9], in test [10] and in test [11] was “inactive” each time. The Potency result in test [12] is “inactive”.
As for `O=c1[nH]c2ccccc2n1CCCN1CCC(n2c(=O)[nH]c3cc(Cl)ccc32)CC1`, the Potency result in [1], in test [2], in test [3], in [4], in test [17] and in [5] was “inactive” throughout. Further, the Potency entry in test [7], in test [8], in test [9], in test [10], in [11] and in test [12] was “inactive” throughout. Moreover, the Potency in test [13] is 7.37 µM (active); in test [14], 26.1 µM (active); in test [18], 5.22 µM (active); in test [16] it was 9.27 µM (active).
On to `c1ccc2c(c1)Nc1ccccc1S2`, for which the Potency result in test [1], in test [2], in [20], in test [17], in test [5] and in test [6] was “inactive” throughout. The Potency result in test [7], in test [9], in [19], in test [10], in [11] and in test [12] was “inactive” throughout. The Potency in test [3] was 48600 nM (active).
For the compound `CC[C@@H](CO)NC(=O)[C@@H]1C=C2c3cccc4c3c(cn4C)C[C@H]2N(C)C1`, the Potency entry in test [1], in [2], in test [20], in test [3], in [4] and in test [7] was “inactive” each time. Also, the Potency result in test [8], in [9], in test [10], in test [11] and in test [12] was “inactive” each time.
For the compound `CCC1(C2=NCCN2)Cc2ccccc2O1` (centres undefined), the Potency entry in [1], in test [2], in test [20], in test [3], in test [17] and in [5] was “inactive” each time. The Potency result in [6], in test [7], in [8], in test [9], in [19] and in test [10] was “inactive” each time. The Potency result in test [11] and in test [12] was “inactive” each time.
